Test results published in publication PMC13494018.
Unmarked numbers belong to inactive results. How the calls were made is not given here.

B1: design_604_3e0b3014-b333-46f1-8adc-d7f0bf8048fa_1949_dldesign_0_cycle1_af2pred (protein)
chain: AEKYKKKMAEAAHLYADLAMEGKPEEGEKEADAIIEKALKEGKAAGDGEAAEAAAKEARATMEYLKKTMEEADKRNK
B2: design_604_3e0b3014-b333-46f1-8adc-d7f0bf8048fa_2086_dldesign_0_cycle1_af2pred (protein)
chain: SAAAEKNVALASGTFKRLLEFPEEEQVATIADSIRANPAAADYFAAAAKADKENGPKLKKVLDIAAAKVAAA
B3: design_604_3e0b3014-b333-46f1-8adc-d7f0bf8048fa_1712_dldesign_0_cycle1_af2pred (protein)
chain: SEEGQKVLEKIEELRKEAEKFAKENKENGPKFARELAKKMRELAEKAKKEYGWNQEILNKASKVVHEARQLANEAEVEAKK
B4: design_605_6ebdab39-eaab-4492-afcb-164e20c3b25e_165_dldesign_0_cycle1_af2pred (protein)
chain: AAAAEAAAKEAAAKLAIAEARALIRAGRANPKFGVELALEGAKIAREAAKKNPAMKEELEKTAKEAEKEAKKLA
B5: design_604_3e0b3014-b333-46f1-8adc-d7f0bf8048fa_2314_dldesign_0_cycle1_af2pred (protein)
chain: EKEKRKEAIEKAEKVSTRIAKDIDTPEAKKIEELTKEAAEKALENVDNPEEVVKIMKEAAEEAAKDPEMEAVALVWKNAADFIK
B6: design_605_6ebdab39-eaab-4492-afcb-164e20c3b25e_558_dldesign_0_cycle1_af2pred (protein)
chain: EEEKKLVELLHEAQELAAEAEFYSKKDKEKSKEYIEKATKKIEEAAKLAGFEPIKAKNVEDLKEVLKEAIKKASERIKERKA
B7: design_605_6ebdab39-eaab-4492-afcb-164e20c3b25e_689_dldesign_0_cycle1_af2pred (protein)
chain: GAAQEEADKALEKAGKILKEAEKLAKEAAKIGTEEEAKELEELIKKAKELLEKGKASTPEEKKKLAVEAAEYAHEARALAKHILASK
B8: design_605_6ebdab39-eaab-4492-afcb-164e20c3b25e_707_dldesign_0_cycle1_af2pred (protein)
chain: MKKQAIELAEEAKELMEKEGATPEAVALASSALRTAGFPRELAEEVREAYKKDKEEGEKKLKEAVKLVLERAKKK
B9: design_604_3e0b3014-b333-46f1-8adc-d7f0bf8048fa_1927_dldesign_0_cycle1_af2pred (protein)
chain: LVEEAKKIAEEKAEEMKKAMEKAEKEGKEAMKKAKEKFKKLRAELKKLYEEYKKKDPEAAKKLAEGAHKMYEYMNEAEHKL
B10: design_604_3e0b3014-b333-46f1-8adc-d7f0bf8048fa_1827_dldesign_0_cycle1_af2pred (protein)
chain: MTHEEINAASYALRALTRAARDVPEAAAEFEAQIDFLMSGSIEEGVEKVIALAEKYRDRLSPEALALFEKAKEYLEKAK
B11: design_605_6ebdab39-eaab-4492-afcb-164e20c3b25e_258_dldesign_0_cycle1_af2pred (protein)
chain: KAKELSKIVHEGFQAAKELELLAKKDPRMKPAAEEAEKLRKKAVEAAKAGDYEKAAEYAKKLKELAEKALKEYE
B12: design_604_3e0b3014-b333-46f1-8adc-d7f0bf8048fa_2206_dldesign_0_cycle1_af2pred (protein)
chain: NELEKLKEEIKKEGEKKLKEVEEKYKEAKKLLKEDKEKGLKLLAETAGKAYEYAAEFEVLSKKVPEAAEYAKKLRAKAKEIRKLAEEA
B13: design_604_3e0b3014-b333-46f1-8adc-d7f0bf8048fa_2138_dldesign_0_cycle1_af2pred (protein)
chain: GEELIKRAEEVIERAEKVRKEDPSLAKEANEAISTAEQAKQAAENAVKAAADPEKAKEFKEAAEKYLEKAEKRVEELEKKVKE
B14: design_605_6ebdab39-eaab-4492-afcb-164e20c3b25e_494_dldesign_0_cycle1_af2pred (protein)
chain: AEALEKGKAASAALDANIATGFATAEKTGDKAAAGAAAVAATAEAGAAIGPEAAEKGRRVMTSIFDGYVKA
B15: design_605_6ebdab39-eaab-4492-afcb-164e20c3b25e_128_dldesign_0_cycle1_af2pred (protein)
chain: MEEKKAEEKKLKEKKEEAKEYLRRAKRAMGRAMVKGDEEAFELAEEAVYLAHLAIKDPKYIEEAKKKTEEAEKRVEA
B16: design_605_6ebdab39-eaab-4492-afcb-164e20c3b25e_390_dldesign_0_cycle1_af2pred (protein)
chain: KEEKVEEVKKKMEESSLAEAVFIGIEAVMEFTKDAPEYMRKIVKAGRKGGEEGDEEKAKKEMAEIVKKAAE
B17: design_604_3e0b3014-b333-46f1-8adc-d7f0bf8048fa_2008_dldesign_0_cycle1_af2pred (protein)
chain: SSLEEAKKAKELAEELKKKVKELAKEAKADPSKAAEAAKVAKAIGEEAKELGKKYPEAAKYADAVAEYALHAAEQLEKLA
B18: design_605_6ebdab39-eaab-4492-afcb-164e20c3b25e_2_dldesign_0_cycle1_af2pred (protein)
chain: SAVKEEAKKIIDEALDAGFEDPEKGRALAEEAYKLLASVPELAALGEEALKKVNAIIDRFEEATKKAEESRK
B19: design_605_6ebdab39-eaab-4492-afcb-164e20c3b25e_437_dldesign_0_cycle1_af2pred (protein)
chain: MKEEAEEAKKRAEAIKKAAKEDPDKAAALIAKGFASPLAAAVKAAPPETRAEAAAQAAKVATRILENEARSYERTAN
B20: design_604_3e0b3014-b333-46f1-8adc-d7f0bf8048fa_2312_dldesign_0_cycle1_af2pred (protein)
chain: MEEVEKLKKEAEKAAKEAEKAVERIKDPKTAKEALKEASKELAKLYELAAELEHLPEGKEAGKEVREKAKKLREEAKKAWAAQLAA
B21: design_604_3e0b3014-b333-46f1-8adc-d7f0bf8048fa_2472_dldesign_0_cycle1_af2pred (protein)
chain: EEEKKLTDEAIKEAKKLFAKAGAEEDAKEVAEKARKEGVSAGLSKALSLAEYYKAEGNEKKAEAAEKAAEALADALIKIRKAKRE
B22: design_605_6ebdab39-eaab-4492-afcb-164e20c3b25e_648_dldesign_0_cycle1_af2pred (protein)
chain: AEAEELKKKASQYLMEAFDTGSEEELKKAIEYAEKAAEAASEEEGKKILEEKEKMKKGFERFLKAYKEAQKKAEE
B23: design_605_6ebdab39-eaab-4492-afcb-164e20c3b25e_445_dldesign_0_cycle1_af2pred (protein)
chain: AKEKALIDLQIAEQMAEAAKEGYAGTAAAKRAAKAAKRAIKLDPSLAEEAVKIMKELAKAAAKQDPEAGKVAAKELKEVEKEAKKVKE
B24: design_604_3e0b3014-b333-46f1-8adc-d7f0bf8048fa_2309_dldesign_0_cycle1_af2pred (protein)
chain: SHELLQQAIEELTAAEAEARRAAKIAEKKDKELAKKAKELAKKARELRKELIEKAKAGEATDEYIEEVLKKAKELEKEAKKILKEL
B25: design_605_6ebdab39-eaab-4492-afcb-164e20c3b25e_729_dldesign_0_cycle1_af2pred (protein)
chain: SSSKETSEFNRELQKRARAAGEELEKKSKNPEAGKEAKKLLSNGLMESFDKSSKEEAKAALDKAIAEAKKHVEEAS
B26: design_605_6ebdab39-eaab-4492-afcb-164e20c3b25e_565_dldesign_0_cycle1_af2pred (protein)
chain: AVEKTIAELLKAASAAIIELFDDPEKGRAKLAEVLAKAEAAAKAASPKDAAKIQAALDEMKKRGEAAIKRVEEDEKIAK
B27: design_604_3e0b3014-b333-46f1-8adc-d7f0bf8048fa_1973_dldesign_0_cycle1_af2pred (protein)
chain: MAEKEAKAKKLMAEGYSKVYEAAALARVDPEEGKKEWEEVVEKYTKELEKLDPEKGKELKEKAEKLLEKAL
B28: design_604_3e0b3014-b333-46f1-8adc-d7f0bf8048fa_2199_dldesign_0_cycle1_af2pred (protein)
chain: DAAVKAEASKVAAEAYEVIAEIEKLDPEKGKELRKKLKEARKKAKEDPKAGLAALKEVLEESKKELEKLKKEEKEKE
B29: design_605_6ebdab39-eaab-4492-afcb-164e20c3b25e_16_dldesign_0_cycle1_af2pred (protein)
chain: AAAAHAKAVAEAKEEMKETIKEEAKKAKEKNEEAGKESLEFGKELLEFFEKSMEKVKDPKEAKKGGERGKKIIKKNAEAITKAIT
B30: design_605_6ebdab39-eaab-4492-afcb-164e20c3b25e_50_dldesign_0_cycle1_af2pred (protein)
chain: DEKIEELREAILESAKSGGETVEEVAKLAKELGLTSAEVMLAALEAAEELPEKRELAREIGRRIAAAVLA
B31: design_605_6ebdab39-eaab-4492-afcb-164e20c3b25e_501_dldesign_0_cycle1_af2pred (protein)
chain: AAAEEAAKKALKELKEEAKKLVEEAKKSNAEEAKKKRKEVVELGKEYAEKAAASPEVQKEIAKVVHEAQEELAEAAFEHSRKEKE
B32: design_604_3e0b3014-b333-46f1-8adc-d7f0bf8048fa_1994_dldesign_0_cycle1_af2pred (protein)
chain: DNKKTVEALSKVNRLGKEAGEAPKEETMKLVEEGVKYAKEEAKKLKDPDYKKYLIDRGKELEENAKKYLA
B33: design_605_6ebdab39-eaab-4492-afcb-164e20c3b25e_661_dldesign_0_cycle1_af2pred (protein)
chain: MEEFEKLVKEAEKLIKKALESKDKEERKKLVEEAKEVLKKAQKLGKELAAKSTPEEAKEIVEKMHELHEKLAEAKQKAS
B34: design_605_6ebdab39-eaab-4492-afcb-164e20c3b25e_250_dldesign_0_cycle1_af2pred (protein)
chain: AAAAAAARLAAGLAAAAKFVEEATKKAREIAAKKTPEESAKAKAEVEEYEAMARDALAMGNAAGARSIARLALEKVS
B35: design_605_6ebdab39-eaab-4492-afcb-164e20c3b25e_178_dldesign_0_cycle1_af2pred (protein)
chain: MSEEIKKKAEEIVEEALKKAEAAPTVEEAQAILDEALDKAVSLGKTIEEKKYAADLVSKARKKLREVWKAR
B36: design_604_3e0b3014-b333-46f1-8adc-d7f0bf8048fa_2376_dldesign_0_cycle1_af2pred (protein)
chain: EEFEKAKKELKEAAEEAKKIDPEVGKEAKKIAEKATKVADSIIEKVGERAKPIATDILKNAKEKIKKLTEKRKKEKEA
B37: design_604_3e0b3014-b333-46f1-8adc-d7f0bf8048fa_2182_dldesign_0_cycle1_af2pred (protein)
chain: EEEEKKQKAVEKAKEAAKRLKEVYEKAPEELKPIVKDALDKVEAYAELAELNDAEIAEKAAKRAEKIAEEAIKKVE
B38: design_605_6ebdab39-eaab-4492-afcb-164e20c3b25e_593_dldesign_0_cycle1_af2pred (protein)
chain: EVEAKASEVAARARQVIAEAEYLERRAKKEGDKEKEKKAKEAKELAEKALELIKKGGLEGVEKAEKLVEEAEKLLEE

Target: VTCN1, Q7Z7D3
Sequence (Q7Z7D3 whole entry): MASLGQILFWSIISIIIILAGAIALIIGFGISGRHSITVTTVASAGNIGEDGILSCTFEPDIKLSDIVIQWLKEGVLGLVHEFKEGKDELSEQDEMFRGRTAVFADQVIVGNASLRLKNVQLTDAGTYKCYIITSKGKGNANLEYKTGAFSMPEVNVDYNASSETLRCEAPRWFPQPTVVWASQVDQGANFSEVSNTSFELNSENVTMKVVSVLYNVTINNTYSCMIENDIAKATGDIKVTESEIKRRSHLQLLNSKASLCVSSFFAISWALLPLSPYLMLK

Binder | binding in a display sort
B1 | not found
B2 | not found
B3 | not found
B4 | not found
B5 | not found
B6 | not found
B7 | not found
B8 | not found
B9 | not found
B10 | not found
B11 | not found
B12 | not found
B13 | not found
B14 | not found
B15 | not found
B16 | not found
B17 | not found
B18 | not found
B19 | not found

Binder | binding in a display sort
B20 | not found
B21 | not found
B22 | not found
B23 | not found
B24 | not found
B25 | not found
B26 | not found
B27 | not found
B28 | not found
B29 | not found
B30 | not found
B31 | not found
B32 | not found
B33 | not found
B34 | not found
B35 | not found
B36 | not found
B37 | not found
B38 | not found
